Data taken from the supplement of paper PMC8728848.
Only a selection was taken, and the strongest signals are over-represented in it overall.

Tests used:
Test in all cases: glycan array binding signal (z-score within array); higher = stronger binding
Conditions in all cases: glycan notation: IUPAC condensed, linker removed
[1] = target: Fuc(a1-2)Gal(b1-3)GlcNAc(b1-2)Man(a1-3)[Fuc(a1-2)Gal(b1-3)GlcNAc(b1-2)Man(a1-6)]Man(b1-4)GlcNAc(b1-4)GlcNAc
Procedure, shortened: (§1)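 The Consortium for Functional Glycomics database supplied 3228 glycan arrays, of which those lacking an available protein sequence were dropped. The binding signal, a within-array Z-score, was averaged across arrays of the same protein sequence and across linkers. Negative scores can be read as non-binding.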

[2] = target: Fuc(a1-2)Gal(b1-3)GlcNAc(b1-3)[Fuc(a1-2)Gal(b1-3)GlcNAc(b1-6)]GalNAc
Procedure, shortened: as §1

[3] = target: Fuc(a1-2)[Gal(a1-3)]Gal(b1-3)GalNAc
Procedure, shortened: as §1

[4] = target: Fuc(a1-2)[Gal(a1-3)]Gal(b1-4)[Fuc(a1-3)]GlcNAc(b1-3)GalNAc
Procedure, shortened: as §1

[5] = target: Fuc(a1-2)[GalNAc(a1-3)]Gal(b1-4)GlcNAc(b1-2)Man(a1-3)[Fuc(a1-2)[GalNAc(a1-3)]Gal(b1-4)GlcNAc(b1-2)Man(a1-6)]Man(b1-4)GlcNAc(b1-4)[Fuc(a1-6)]GlcNAc
Procedure, shortened: as §1

[6] = target: Fuc(a1-2)[GalNAc(a1-4)]Gal(b1-4)GlcNAc
Procedure, shortened: as §1

[7] = target: Gal(a1-3)Gal(b1-3)GlcNAc(b1-6)GalNAc
Procedure, shortened: as §1

[8] = target: Gal(a1-3)Gal(b1-4)Glc
Procedure, shortened: as §1

[9] = target: Gal(a1-4)Gal(b1-3)GlcNAc(b1-2)Man(a1-3)[Gal(a1-4)Gal(b1-3)GlcNAc(b1-2)Man(a1-6)]Man(b1-4)GlcNAc(b1-4)GlcNAc
Procedure, shortened: as §1

[10] = target: Gal(a1-4)Gal(b1-4)GlcNAc(b1-2)Man(a1-3)[Gal(a1-4)Gal(b1-4)GlcNAc(b1-2)Man(a1-6)]Man(b1-4)GlcNAc(b1-4)GlcNAc
Procedure, shortened: as §1

[11] = target: Gal(b1-3)GalNAc(b1-4)Gal(b1-4)Glc
Procedure, shortened: as §1

[12] = target: Gal(b1-3)GlcNAc(b1-3)Gal(b1-4)GlcNAc(b1-2)Man(a1-3)[Gal(b1-3)GlcNAc(b1-3)Gal(b1-4)GlcNAc(b1-2)Man(a1-6)]Man(b1-4)GlcNAc(b1-4)GlcNAc
Procedure, shortened: as §1

[13] = target: Gal(b1-3)[Fuc(a1-4)]GlcNAc(b1-2)Man(a1-3)[Gal(b1-3)[Fuc(a1-4)]GlcNAc(b1-2)Man(a1-6)]Man(b1-4)GlcNAc(b1-4)[Fuc(a1-6)]GlcNAc
Procedure, shortened: as §1

[14] = target: Gal(b1-3)[Fuc(a1-4)]GlcNAc(b1-6)GalNAc
Procedure, shortened: as §1

[15] = target: Gal(b1-4)GlcNAc(b1-2)Man(a1-3)[GlcNAc(b1-4)][Gal(b1-4)GlcNAc(b1-2)Man(a1-6)]Man(b1-4)GlcNAc(b1-4)GlcNAc
Procedure, shortened: as §1

[16] = target: Gal(b1-4)GlcNAc(b1-3)Gal(b1-4)GlcNAc(b1-2)Man(a1-3)[Gal(b1-4)GlcNAc(b1-3)Gal(b1-4)GlcNAc(b1-2)Man(a1-6)]Man(b1-4)GlcNAc(b1-4)GlcNAc
Procedure, shortened: as §1

[17] = target: Gal(b1-4)GlcNAc(b1-3)Gal(b1-4)GlcNAc(b1-2)[Gal(b1-4)GlcNAc(b1-3)Gal(b1-4)GlcNAc(b1-6)]Man(a1-6)[Gal(b1-4)GlcNAc(b1-3)Gal(b1-4)GlcNAc(b1-2)Man(a1-3)]Man(b1-4)GlcNAc(b1-4)GlcNAc
Procedure, shortened: as §1

[18] = target: Gal(b1-4)GlcNAc(b1-3)Gal(b1-4)GlcNAc(b1-2)[Gal(b1-4)GlcNAc(b1-3)Gal(b1-4)GlcNAc(b1-6)]Man(a1-6)[Gal(b1-4)GlcNAc(b1-3)Gal(b1-4)GlcNAc(b1-2)Man(a1-3)]Man(b1-4)GlcNAc(b1-4)[Fuc(a1-6)]GlcNAc
Procedure, shortened: as §1

[19] = target: Gal(b1-4)GlcNAc(b1-3)Gal(b1-4)GlcNAc(b1-3)Gal(b1-4)GlcNAc(b1-3)Gal(b1-4)GlcNAc(b1-2)Man(a1-3)[Gal(b1-4)GlcNAc(b1-3)Gal(b1-4)GlcNAc(b1-3)Gal(b1-4)GlcNAc(b1-3)Gal(b1-4)GlcNAc(b1-2)Man(a1-6)]Man(b1-4)GlcNAc(b1-4)[Fuc(a1-6)]GlcNAc
Procedure, shortened: as §1

[20] = target: Gal(b1-4)GlcNAc(b1-3)Gal(b1-4)GlcNAc(b1-3)Gal(b1-4)GlcNAc(b1-3)Gal(b1-4)GlcNAc(b1-2)[Gal(b1-4)GlcNAc(b1-3)Gal(b1-4)GlcNAc(b1-3)Gal(b1-4)GlcNAc(b1-3)Gal(b1-4)GlcNAc(b1-6)]Man(a1-6)[Gal(b1-4)GlcNAc(b1-3)Gal(b1-4)GlcNAc(b1-3)Gal(b1-4)GlcNAc(b1-3)Gal(b1-4)GlcNAc(b1-2)Man(a1-3)]Man(b1-4)GlcNAc(b1-4)[Fuc(a1-6)]GlcNAc
Procedure, shortened: as §1

[21] = target: Gal(b1-4)GlcNAc(b1-3)Gal(b1-4)GlcNAc(b1-3)Gal(b1-4)GlcNAc(b1-3)Gal(b1-4)GlcNAc(b1-3)Gal(b1-4)GlcNAc(b1-2)[Gal(b1-4)GlcNAc(b1-3)Gal(b1-4)GlcNAc(b1-3)Gal(b1-4)GlcNAc(b1-3)Gal(b1-4)GlcNAc(b1-3)Gal(b1-4)GlcNAc(b1-6)]Man(a1-6)[Gal(b1-4)GlcNAc(b1-3)Gal(b1-4)GlcNAc(b1-3)Gal(b1-4)GlcNAc(b1-3)Gal(b1-4)GlcNAc(b1-3)Gal(b1-4)GlcNAc(b1-2)Man(a1-3)]Man(b1-4)GlcNAc(b1-4)[Fuc(a1-6)]GlcNAc
Procedure, shortened: as §1

[22] = target: Gal(b1-4)GlcNAc(b1-3)Gal(b1-4)GlcNAc(b1-3)[Gal(b1-4)GlcNAc(b1-3)Gal(b1-4)GlcNAc(b1-6)]GalNAc
Procedure, shortened: as §1

[23] = target: Gal(b1-4)GlcNAc(b1-3)Gal(b1-4)GlcNAc(b1-6)[Gal(b1-3)]GalNAc
Procedure, shortened: as §1

[24] = target: Gal3S(b1-3)[Fuc(a1-4)]GlcNAc
Procedure, shortened: as §1

[25] = target: GalNAc(b1-4)GlcNAc(b1-3)GalNAc(b1-4)GlcNAc
Procedure, shortened: as §1

[26] = target: Glc(a1-4)Glc(a1-4)Glc(a1-4)Glc
Procedure, shortened: as §1

[27] = target: GlcA(b1-6)Gal
Procedure, shortened: as §1

[28] = target: GlcNAc(a1-4)Gal(b1-4)GlcNAc(b1-3)Gal(b1-4)Glc
Procedure, shortened: as §1

[29] = target: GlcNAc(a1-4)Gal(b1-4)GlcNAc(b1-3)Gal(b1-4)[Fuc(a1-3)]GlcNAc(b1-3)Gal(b1-4)[Fuc(a1-3)]GlcNAc
Procedure, shortened: as §1

[30] = target: GlcNAc(b1-2)[GlcNAc(b1-6)]Man(a1-6)[GlcNAc(b1-2)Man(a1-3)]Man(b1-4)GlcNAc(b1-4)[Fuc(a1-6)]GlcNAc
Procedure, shortened: as §1

B1: GS14009A-pdi-495-27-495 (Parabacteroides distasonis) (protein)
chain: FEEVNTDPDSPTDVPTTNLLAYSLYYTSYRLYDRWFAMDEPMTFCGYASKMTYIDESRYNFRTGVQDTNWEYLYRILNNLKDIEKRATFNETPNMLNVSKVMQVHLMQVATDRWRDVPYTDAAKMTDGILQPKYDKQEDIYPGLLATLKEAADGFADGGSDDLGEGDLLFGGDIEKWQRYCNSMRLRLAMRISEVSPALAKETVEEVMGNPTKYPIMESNDDNAFFWWIGTDPNYYEPMADGYRTRKTEYCAADVIVDHMNTREDPRRSSYFQPTKESVEAGEPKYVGYTIGAKANAVASKYSIWGARFFTDLAGFSPYMRVAEPWFCVAEASMLGWNTGISAEDAYNKAVTYSMEENSVSAEDIADYLANAGKFTNDKKQIYYEEWVAMFKQGMEGWSLYRRTGVPDNLYPAPGRPANYSNHNVPPFRSPYPDKERNLNNANCAPFDAEVVDNLWGKQMWWDTRTGVH
[1]
  glycan array binding signal (z-score): 2.57
[2]
  glycan array binding signal (z-score): -0.336
[3]
  glycan array binding signal (z-score): 0.023
[4]
  glycan array binding signal (z-score): -0.109
[5]
  glycan array binding signal (z-score): 2.8
[6]
  glycan array binding signal (z-score): -0.532
[7]
  glycan array binding signal (z-score): -0.003
[8]
  glycan array binding signal (z-score): -0.017
[9]
  glycan array binding signal (z-score): 2.33
[10]
  glycan array binding signal (z-score): 2.23
[11]
  glycan array binding signal (z-score): 0.001
[12]
  glycan array binding signal (z-score): 4.58
[13]
  glycan array binding signal (z-score): 1.2
[14]
  glycan array binding signal (z-score): 0.634
[15]
  glycan array binding signal (z-score): 15.2
[16]
  glycan array binding signal (z-score): 0.299
[17]
  glycan array binding signal (z-score): 10.6
[18]
  glycan array binding signal (z-score): 0.552
[19]
  glycan array binding signal (z-score): 0.445
[20]
  glycan array binding signal (z-score): 7.28
[21]
  glycan array binding signal (z-score): 3.33
[22]
  glycan array binding signal (z-score): 0.573
[23]
  glycan array binding signal (z-score): -0.044
[24]
  glycan array binding signal (z-score): 0.01
[25]
  glycan array binding signal (z-score): -0.71
[26]
  glycan array binding signal (z-score): -0.358
[27]
  glycan array binding signal (z-score): 0.626
[28]
  glycan array binding signal (z-score): -0.147
[29]
  glycan array binding signal (z-score): 1.93
[30]
  glycan array binding signal (z-score): -0.199
